# Experimental data published in PubChem BioAssay AID1063 (University of Pittsburgh Molecular Library Screening Center, 2008).
# In all, about 200,000 compounds went through this assay and about 18,000 (9%) were called active. The sample holds actives, similar compounds and a random draw of the others, so the mix is not that of the screen. A number with no mark means an inactive call. Rule as the data show it: active = inhibition above about 50%; inactive = the rest.
# Test: Leishmania major promastigote growth inhibition, primary screen (AID 1063);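 also: promastigotes grown with compound for 44 hours at 28 °C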
# Conditions: Leishmania major promastigotes, resazurin fluorescence viability; at 10 µM; hits give high values
row,Compound,inhibition
1,CCC(c1nnnn1C1CCCC1)N(Cc1cccs1)Cc1cc2cccc(C)c2[nH]c1=O (centres undefined),30.1%
2,CN1CCN(c2nc(Nc3ccc(O)cc3)nc3ccccc23)CC1,99.9% (active)
3,COc1cccc(Cn2cnc3c([N+](=O)[O-])c(C)c(C)cc32)c1,12.1%
4,Cc1noc(NS(=O)(=O)c2ccc(N/C=C/C(=O)c3ccccc3)cc2)c1C,-14.2%
5,COc1ccc(-c2csc(NC(=O)CCCc3cccs3)n2)cc1,10.5%
6,O=C(N/N=C/c1ccccc1O)/C(=C/c1ccccc1)CCO,97.6% (active)
7,CCOC(=O)c1sc2nc(CSc3ccccc3)[nH]c(=O)c2c1C,14.1%
8,CCC(=O)N1CCC(C(N)=O)(N2CCCCC2)CC1,0.56%
9,CCOC(=O)C1CCCN(C(=O)c2cccc(S(=O)(=O)N3CCOCC3)c2)C1 (centres undefined),-6.48%
10,CN(Cc1ccc2nsnc2c1)Cc1nc(Cc2cccc(F)c2)no1,-4.63%
11,COc1ccc(-c2nc3cnccn3c2NC(C)(C)CC(C)(C)C)cc1O,32.8%
12,Cc1cc(NC(=O)CCC(=O)N(c2cccc(F)c2)C(C(=O)NC2CCCC2)c2ccncc2)no1 (centres undefined),-6.83%
13,CCOc1ccc2[nH]c(=O)c(C(c3nnnn3CCOC)N3CCOCC3)cc2c1 (centres undefined),-4.07%
14,CCCc1cc(=O)[nH]c(SCC(=O)OCc2ccccc2)n1,1.09%
15,CCC1CCCCN1C(=S)Nc1ccc(C(C)=O)cc1 (centres undefined),-8.59%
16,Cc1ccc2nc(-c3ccc(NC(=O)c4cccnc4)cc3)oc2c1,-5.33%
17,Clc1ccc(-c2nnc(-c3ccccc3)nc2N2CCSCC2)cc1,58.6% (active)
18,CCN1CCN(C(c2cccnc2)c2cc(Cl)c3cccnc3c2O)CC1 (centres undefined),52.4% (active)
19,CSCCC(NC(=O)c1cc([N+](=O)[O-])cc([N+](=O)[O-])c1)c1nc2ccccc2[nH]1 (centres undefined),96.8% (active)
20,CN(C)CCNC(CC(=O)Nc1ccc(Cl)c(Cl)c1)C(=O)O (centres undefined),-6.23%

row,Compound,inhibition
1,Fc1cc(F)c2nc(Nc3nc4c(F)cccc4s3)sc2c1,64.3% (active)
2,COC(=O)C1=C(C)NC(=O)CC1c1ccccc1OC (centres undefined),-5.13%
3,Cc1c(Cl)c([N+](=O)[O-])nn1CCCC(=O)Nc1cc(Cl)ccc1Cl,0.47%
4,Cc1ccccc1CSCCNC(=O)c1ccc(Cl)c(S(=O)(=O)N2CCOCC2)c1,25.1%
5,Cc1cc(N2CCN(C)CC2)nc2ccc(NC(=S)N3CCOCC3)cc12,6.8%
6,CCOc1ccc(Br)cc1S(=O)(=O)N1CCC(C(=O)O)CC1,-5.93%
7,CCOc1ccc(S(=O)(=O)Nc2nccs2)cc1,-5.45%
8,O=C(CN1CCC(O)(c2ccccc2)CC1)Nc1ccc2c(c1)OCCO2,3.55%
9,Cc1ccccc1OCC(=O)Nc1ccc(N2CCN(C(=O)C(C)C)CC2)c(Cl)c1,40.7%
10,O=C(CN1CCOCC1)Nc1ccccc1,-4.08%
11,COc1ccc(NC(=O)c2ccccc2CC[N+](=O)[O-])cc1,13.1%
12,CC(C)(C)c1ccc(C(=O)NCc2nnc(SCC(=O)N3CCCc4ccccc43)n2-c2ccccc2)cc1,-4.1%
13,O=C(c1ccc(Cl)c(Cl)c1)N1CCCC1,-4.87%
14,N/C(Cc1ccc([N+](=O)[O-])cc1)=N\OC(=O)C1CCCCC1,-4.63%
15,Cc1ccc(-c2cn3cc([N+](=O)[O-])ccc3n2)cc1,6.77%
16,CCN(CC)S(=O)(=O)c1ccc(N2CCCC2)c(NS(=O)(=O)c2cccs2)c1,-1.33%
17,O=C(O)c1ccc2c3c(cccc13)C(=O)N(OS(=O)(=O)c1ccccc1)C2=O,-8.08%
18,O=C(Nc1ccnc(-c2ccncc2)n1)c1cccs1,1.21%
19,COc1ccc(C(=O)C2CCCN(Cc3cccn3-c3ccccn3)C2)c(C)c1 (centres undefined),99.8% (active)
20,CC(=O)Nc1ccc(NC(=O)COc2ncnc3ccccc23)cc1,-2.61%

row,Compound,inhibition
1,COc1ccc(C2c3[nH]c4ccccc4c3CCN2CCCn2cccn2)cc1C (centres undefined),16.8%
2,CN(CCN1CCOCC1)Cc1nc(-c2ccc3c(c2)OCO3)no1,39.3%
3,Cc1ccccc1CSc1nnc(-c2ccccc2)c(=O)[nH]1,-8.07%
4,CCOC(=O)CCNC(=O)N1CCCC(C(=O)c2ccccc2SC)C1 (centres undefined),-1.7%
5,O=C(O)c1ccc(NC(=O)C2CCCCC2)cc1,-6.65%
6,O=[N+]([O-])c1ccccc1NCc1ccc(Cl)cc1,-7.18%
7,OCCNCCCCOc1ccccc1F,19.1%
8,O=C(CSC1=NCCS1)Nc1nc(-c2ccccc2)cs1,67.4% (active)
9,C=CCn1c(CSc2nc3ccccc3s2)nnc1SCC(=O)NCc1ccco1,-0.85%
10,C/C(=N\OCC(=O)Nc1ccc(Br)cc1)c1cccs1,-1.5%
11,Cc1ccc(CN(C)CC(=O)Nc2cccc([N+](=O)[O-])c2)o1,8.58%
12,CCCCc1nnc(NC(=O)CSc2nc(N)cc(=O)[nH]2)s1,1.7%
13,CCOCCCNC(=S)N1CCC(NC(=O)C2CCCCC2)CC1,-5.68%
14,COC(=O)C1=C(Nc2ccc(C)cc2)C=C(C)C(C(=O)OC)C1c1ccc(F)cc1 (centres undefined),52.4% (active)
15,c1ccc(Cc2cc[n+](Cc3ccccc3)cc2)cc1,52% (active)
16,O=C(NCCSCc1ccccc1)c1ccc(Cl)c(S(=O)(=O)N2CCOCC2)c1,5.02%
17,COc1cc(OC)c(C(=O)OCC(=O)N2CC(=O)Nc3ccccc32)cc1OC,-4.64%
18,O=C(O)CC/C(=N\NC(=O)c1ccc(F)cc1)c1ccc(Br)cc1,-8.88%
19,CC[n+]1c(C)n(-c2ccccc2)c2ccc(NC(C)=O)cc21,98.2% (active)
